The source made the active and inactive calls.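 Rule for the calls: active = compounds giving at least 50% inhibition in the cell-based MKP-3 phosphatase rescue imaging test; inactive = the rest.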
Test system: not listed separately
Assay: Primary imaging screen for DUSP6 inhibitors that restore phospho-Erk in transfected HeLa cells, chemical complementation (AID 609);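 for inhibition: phospho-Erk level distribution per well compared with pooled transfected vehicle control wells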
Details: HeLa MKP-3 transfected, phospho-Erk imaging KS statistic; measured here: nuclear pErk red intensity z-score; at 10 µM; stronger effect = higher value; cells stimulated with TPA for 15 min

Row | Compound | z-score
1 | CCOc1cccc(N2C(=O)CC(N(CCc3ccc(OC)c(OC)c3)C(=O)CC)C2=O)c1 (stereo not given) | -1.41
2 | CCOC(=O)CNC(=O)CNC(=O)c1ccc(OCC(C)C)cc1 | 0.093
3 | COc1cc(C(=O)Nc2ccc(O)cc2C(=O)O)ccc1OC(C)=O | -0.436
4 | Cc1cc(C)n(CC2CC(=O)N(c3ccc(F)c(Cl)c3)C2=O)n1 (stereo not given) | -1.56
5 | COC(=O)c1ccc(C2/C(=C(\O)c3cccc(OC)c3)C(=O)C(=O)N2CCCN(C)C)cc1 (stereo not given) | -0.8
6 | CCCC(CCC(=O)Nc1ccc(C(=O)OCC)cc1)C(=O)O (stereo not given) | -0.661
7 | C=C(C)CSc1nc(N)c2c3c(sc2n1)CCC3 | -0.412
8 | CCCCOC(=O)CCc1nc2ccccc2[nH]1 | 1.13
9 | CCc1nc2c(sc3nc(N4CCOCC4)c4c(c32)CC(C)(C)OC4)c(=O)o1 | -1.15
10 | COc1ccccc1-n1c(N)c(C(=O)NCC2CCCO2)c2nc3ccccc3nc21 (stereo not given) | 0.209
11 | CCC(=O)NC1(C(F)(F)F)C(=O)Nc2c1c(=O)[nH]c(=O)n2Cc1ccco1 (stereo not given) | 0.694
12 | Cn1c(=O)[nH]c2cc(Cl)cnc21 | -1.3
13 | O=C(COc1ccc(-c2nnc(N3CCCCC3)c3ccccc23)cc1)N1CCCCC1 | 1.13
14 | Cc1cccc(-c2nc(C#N)c(NC3CCCCC3)o2)c1 | -0.602
15 | CCCCSc1nnc2n(CCc3ccccc3)c(=O)c3c4c(sc3n12)COC(C)(C)C4 | 0.334
16 | CCCCc1nc(NCC2CCCO2)c(C#N)c2c1COC(C)(C)C2 (stereo not given) | -1.16
17 | Clc1ccc(-n2ncc3c(N4CCCC4)ncnc32)cc1 | 1.5
18 | COCCOC(=O)c1c(C)oc2ccc(OC(=O)COc3c(F)c(F)c(F)c(F)c3F)cc12 | 0.127
19 | CCc1cc(=O)oc2cc(C)c(CN3CCCC3)c(O)c12 | -0.144
20 | O=c1[nH]c2sc3c(c2c(=O)n1Cc1ccccc1)CCC3 | -0.051

Row | Compound | z-score
21 | CCOC(=O)CCNc1n[nH]c(=O)[nH]c1=O | -1.89
22 | COc1ccc(C2C=C(c3ccc(C)cc3)Nc3ncnn32)cc1 (stereo not given) | 0.377
23 | CCc1nc(N2CCOCC2)c(C#N)c2c1CCCC2 | -0.389
24 | COc1ccccc1C1/C(=C(/O)c2ccc(C)cc2)C(=O)C(=O)N1CCN1CCOCC1 (stereo not given) | 0.136
25 | N#CC(C#N)C(c1ccsc1)c1c(-c2ccccc2)[nH][nH]c1=O (stereo not given) | 0.886
26 | O=C(c1ccc(=O)oc1)N1CCN(C(c2ccccc2)c2ccccc2)CC1 | 1.67
27 | Nc1ccc2c3c(cccc13)CC2 | -0.141
28 | COCCNC(=O)C(C#N)c1nc2ccccc2nc1N1CCN(Cc2ccc3c(c2)OCO3)CC1 (stereo not given) | 1.16
29 | Cc1ccc(Cn2ncc3c(N4CCN(Cc5ccc(Cl)cc5)CC4)ncnc32)cc1 | 1.03
30 | COC(=O)c1[nH]c2ccc(Cl)cc2c1NC(=O)C1CC1 | -0.572
31 | CCCOc1ccccc1C(=O)NCCCC(=O)O | -1.68
32 | CCCOc1cccc(C2/C(=C(/O)c3ccc(F)cc3)C(=O)C(=O)N2CCN(C)C)c1 (stereo not given) | -0.732
33 | CCN(CC)c1nc(C)c2c(c1C#N)CC(C)(C)OC2 | -0.636
34 | CCC(=O)N(Cc1cccs1)C1CCOC(C)(C)C1 (stereo not given) | 0.0071
35 | CCC(=O)Nc1c(C#N)c2nc3ccccc3nc2n1C1CCCCC1 | -5.03
36 | O=C(CN1C(=O)c2ccccc2S1(=O)=O)NCCSCc1ccco1 | 0.301
37 | CC12CN3CC(C)(CN(C1)C3c1ccc(Br)cc1O)C2 (stereo not given) | -1.65
38 | Clc1ccc(COc2ccccn2)c(Cl)c1 | -1.17
39 | CC1(C)NC(=O)N(CC(O)COc2cc3ccccc3cc2C(=O)N2CCCCC2)C1=O (stereo not given) | -0.435
40 | Cc1ccc(N(CN2C(=O)C3CC=CCC3C2=O)C(=O)c2ccco2)cc1Cl (stereo not given) | 0.302

Molecular target: Dual specificity protein phosphatase 6 (Homo sapiens) (UniProt Q16828)
Assay: as above
Details: HeLa MKP-3 transfected, phospho-Erk imaging KS statistic; at 10 µM; stronger effect = higher value; cells stimulated with TPA for 15 min

Chain of Dual specificity protein phosphatase 6 (Homo sapiens) (Q16828 whole entry, looked up): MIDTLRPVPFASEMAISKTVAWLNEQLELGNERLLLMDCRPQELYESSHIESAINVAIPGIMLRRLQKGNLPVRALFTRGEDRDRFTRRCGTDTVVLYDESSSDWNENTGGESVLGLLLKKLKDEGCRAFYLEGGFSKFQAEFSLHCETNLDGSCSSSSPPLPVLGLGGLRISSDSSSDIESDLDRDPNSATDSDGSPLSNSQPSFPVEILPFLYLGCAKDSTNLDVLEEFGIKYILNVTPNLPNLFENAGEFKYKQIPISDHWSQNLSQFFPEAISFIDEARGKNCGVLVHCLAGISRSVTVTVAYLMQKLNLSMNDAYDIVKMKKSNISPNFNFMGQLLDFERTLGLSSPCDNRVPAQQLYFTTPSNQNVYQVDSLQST

Row | Compound | inhibition
41 | CCOc1cccc(N2C(=O)CC(N(CCc3ccc(OC)c(OC)c3)C(=O)CC)C2=O)c1 (stereo not given) | -7.67% (inactive)
42 | CCOC(=O)CNC(=O)CNC(=O)c1ccc(OCC(C)C)cc1 | -5.81% (inactive)
43 | COc1cc(C(=O)Nc2ccc(O)cc2C(=O)O)ccc1OC(C)=O | 5.35% (inactive)
44 | Cc1cc(C)n(CC2CC(=O)N(c3ccc(F)c(Cl)c3)C2=O)n1 (stereo not given) | -3.97% (inactive)
45 | COC(=O)c1ccc(C2/C(=C(\O)c3cccc(OC)c3)C(=O)C(=O)N2CCCN(C)C)cc1 (stereo not given) | 7.21% (inactive)
46 | CCCC(CCC(=O)Nc1ccc(C(=O)OCC)cc1)C(=O)O (stereo not given) | 20.2% (inactive)
47 | C=C(C)CSc1nc(N)c2c3c(sc2n1)CCC3 | 5.42% (inactive)
48 | CCCCOC(=O)CCc1nc2ccccc2[nH]1 | -3.97% (inactive)
49 | CCc1nc2c(sc3nc(N4CCOCC4)c4c(c32)CC(C)(C)OC4)c(=O)o1 | 3.42% (inactive)
50 | COc1ccccc1-n1c(N)c(C(=O)NCC2CCCO2)c2nc3ccccc3nc21 (stereo not given) | 14.7% (inactive)
51 | CCC(=O)NC1(C(F)(F)F)C(=O)Nc2c1c(=O)[nH]c(=O)n2Cc1ccco1 (stereo not given) | 1.04% (inactive)
52 | Cn1c(=O)[nH]c2cc(Cl)cnc21 | 3.42% (inactive)
53 | O=C(COc1ccc(-c2nnc(N3CCCCC3)c3ccccc23)cc1)N1CCCCC1 | 5.65% (inactive)
54 | Cc1cccc(-c2nc(C#N)c(NC3CCCCC3)o2)c1 | 9.82% (inactive)
55 | CCCCSc1nnc2n(CCc3ccccc3)c(=O)c3c4c(sc3n12)COC(C)(C)C4 | 11.9% (inactive)
56 | CCCCc1nc(NCC2CCCO2)c(C#N)c2c1COC(C)(C)C2 (stereo not given) | 31.4% (inactive)
57 | Clc1ccc(-n2ncc3c(N4CCCC4)ncnc32)cc1 | 7.42% (inactive)
58 | COCCOC(=O)c1c(C)oc2ccc(OC(=O)COc3c(F)c(F)c(F)c(F)c3F)cc12 | -2.09% (inactive)
59 | CCc1cc(=O)oc2cc(C)c(CN3CCCC3)c(O)c12 | -2.29% (inactive)
60 | O=c1[nH]c2sc3c(c2c(=O)n1Cc1ccccc1)CCC3 | 9.07% (inactive)

Row | Compound | inhibition
61 | CCOC(=O)CCNc1n[nH]c(=O)[nH]c1=O | 15.5% (inactive)
62 | COc1ccc(C2C=C(c3ccc(C)cc3)Nc3ncnn32)cc1 (stereo not given) | -3.97% (inactive)
63 | CCc1nc(N2CCOCC2)c(C#N)c2c1CCCC2 | 9.42% (inactive)
64 | COc1ccccc1C1/C(=C(/O)c2ccc(C)cc2)C(=O)C(=O)N1CCN1CCOCC1 (stereo not given) | -2.09% (inactive)
65 | N#CC(C#N)C(c1ccsc1)c1c(-c2ccccc2)[nH][nH]c1=O (stereo not given) | -4.27% (inactive)
66 | O=C(c1ccc(=O)oc1)N1CCN(C(c2ccccc2)c2ccccc2)CC1 | -3.95% (inactive)
67 | Nc1ccc2c3c(cccc13)CC2 | 9.37% (inactive)
68 | COCCNC(=O)C(C#N)c1nc2ccccc2nc1N1CCN(Cc2ccc3c(c2)OCO3)CC1 (stereo not given) | -2.09% (inactive)
69 | Cc1ccc(Cn2ncc3c(N4CCN(Cc5ccc(Cl)cc5)CC4)ncnc32)cc1 | 5.95% (inactive)
70 | COC(=O)c1[nH]c2ccc(Cl)cc2c1NC(=O)C1CC1 | -4.59% (inactive)
71 | CCCOc1ccccc1C(=O)NCCCC(=O)O | 1.63% (inactive)
72 | CCCOc1cccc(C2/C(=C(/O)c3ccc(F)cc3)C(=O)C(=O)N2CCN(C)C)c1 (stereo not given) | -2.91% (inactive)
73 | CCN(CC)c1nc(C)c2c(c1C#N)CC(C)(C)OC2 | 13.4% (inactive)
74 | CCC(=O)N(Cc1cccs1)C1CCOC(C)(C)C1 (stereo not given) | 1.9e-07% (inactive)
75 | CCC(=O)Nc1c(C#N)c2nc3ccccc3nc2n1C1CCCCC1 | -2.09% (inactive)
76 | O=C(CN1C(=O)c2ccccc2S1(=O)=O)NCCSCc1ccco1 | 20.2% (inactive)
77 | CC12CN3CC(C)(CN(C1)C3c1ccc(Br)cc1O)C2 (stereo not given) | 5.42% (inactive)
78 | Clc1ccc(COc2ccccn2)c(Cl)c1 | 23.8% (inactive)
79 | CC1(C)NC(=O)N(CC(O)COc2cc3ccccc3cc2C(=O)N2CCCCC2)C1=O (stereo not given) | 5.42% (inactive)
80 | Cc1ccc(N(CN2C(=O)C3CC=CCC3C2=O)C(=O)c2ccco2)cc1Cl (stereo not given) | -7.28% (inactive)

From PubChem BioAssay
